Assay outcomes from PubChem BioAssay.
HCV inhibitor = inhibitors of hepatitis C virus infection | Huh7.5.1 HCVcc-Cre infection, luciferase reporter, 44 h | Potency, µM (doses to about 41.8 µM), without a hit: at the highest dose activity change, negative = inhibition, actives largely listed as inhibitors | 340,000 compounds, 3.4% hits | AID 651820; note: potency is the fitted concentration of half-maximal effect; % is set by controls: 0 for no effect and ±100 for the full control effect
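HCVcc-Cre virus at an moi near 0.5 was added right after compound to cells cultured 4 h from seeding (1,000 cells/well). Luciferase activity was determined 44 h later, 15 min after substrate addition at RT.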
HCMV antiviral = inhibitors of human cytomegalovirus; activity change, negative = inhibition, % at 57.5 µM; HFF cells, HCMV-luciferase reporter, 72 h; stronger effect = lower value; 410,000 compounds, 4.5% hits; in the data active = activity change below about -60%; inconclusive = no clear call, values can overlap the other calls; inactive = above about -39%; note: % is set by controls: 0 for no effect and ±100 for the full control effect
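Two compound doses tested in HFFs infected with HCMV-luciferase, MOI 1 PFU/cell, 72 h at 37C. Lysate luminescence read with OneGlo; data normalized against buffer-only and 10uM Salinomycin inhibitor controls.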
Sm TGR inh = S. mansoni TGR enzyme inhibition; Q962Y6; purified TGR, DTNB reduction, TNB absorbance 405 nm; Potency, µM (series often up to 114 µM), inactives show top-dose activity change, negative = inhibition, actives largely listed as inhibitors; 360,000 compounds, 3% hits; AID 485364; note: potency is the fitted concentration of half-maximal effect; % is set by controls: 0 for no effect and ±100 for the full control effect; nearly all actives have a fitted effect of over 60% in size
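Kinetic colorimetric format: TGR-catalysed, NADPH-driven DTNB reduction monitored via TNB absorbance. Enzyme dispensed at 20 nM; compound exposure 15 min at room temperature before reaction start.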
SARS PLP yeast = SARS-CoV PLP inhibition in yeast; 330,000 compounds, 0.19% hits; AID 485353; Potency, µM (titrated, usually from 32.9 µM), for inactives: top-dose activity, positive = growth rescue, most hits filed as activators; S. cerevisiae expressing SARS-CoV PLpro, growth rescue; calls by dose curve; note: potency is the fitted concentration of half-maximal effect; 0% is about no effect; nearly all actives have a fitted effect of over 55% in size
Pf growth 48h = inhibits P. falciparum growth in the first generation, 48 h. AID 504832. 310,000 compounds, 5.9% hits. Potency, µM (top dose mostly 28.7 µM), for inactives: top-dose activity change, negative = inhibition, most hits filed as inhibitors. P. falciparum luciferase growth in erythrocytes, 48 h; note: potency is the fitted concentration of half-maximal effect; % is set by controls: 0 for no effect and ±100 for the full control effect
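Luminescence readout; reporter = integrated firefly luciferase in P. falciparum. RBC culture at 2% hematocrit, 0.1% parasitemia final, 37 C/5% CO2; decreased signal taken as growth inhibition.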
Pf growth 96h = P. falciparum growth inhibition at 96 hour, primary screen for plastid delayed-death inhibitors. P. falciparum luciferase reporter growth, 96 h. Potency, µM (top dose mostly 28.7 µM), without a hit: at the highest dose activity change, negative = inhibition, actives largely listed as inhibitors. 320,000 compounds, 6.9% hits. AID 504834; note: potency is the fitted concentration of half-maximal effect; % is set by controls: 0 for no effect and ±100 for the full control effect
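Delayed-death screen, second-generation endpoint: infected erythrocytes, 2% hematocrit, 0.05% parasitemia final; 96 hours at 37 C, 5% CO2; luciferase detection reagent; luminescence decrease equals reduced growth.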
* marks the source's active call; other numbers are inactive results; i = inactive; u = inconclusive; x = not tested or not shown; [ ] = dose if it differs, or a comment. Rows were chosen to be rich in hits. Some 15% of all compounds tested hit in one or more screens of this group. Unless noted, calls come from the whole dose curve; as a rule, active = well fitted curve in the direction sought with a large enough effect; inconclusive = small, poorly fitted or top-dose-only effect, or another doubt; inactive = no such curve, though single readings can be large; an effect the other way counts as inactive or inconclusive.

SMILES	HCV inhibitor	HCMV antiviral	Sm TGR inh	SARS PLP yeast	Pf growth 48h	Pf growth 96h
O=C(OCc1ccccc1F)c1cc(S(=O)(=O)N2CCCCC2)ccc1N1CCOCC1	x	-6	x	x	x	x
CC(C)Oc1ccc(CC2CC(=O)NC2=O)cc1 (centres undefined)	17%	-8	2%	2%	40%	10µM*
CCOC(=O)C(NCCc1ccccc1F)(NC(C)=O)C(F)(F)F (centres undefined)	0%	-24	-5%	25%	-15%	u
Cc1ccc(S(=O)(=O)NCc2cccnc2)cc1C	3%	-86*	-8%	1%	4%	20%
COc1cccc(OCC(O)CN2CCN(C)CC2)c1 (centres undefined)	27%	33	15%	0%	12%	12%
O=c1c2cc(NC(=S)NC3CCCC3)ccc2nc2n1CCCCC2	u	u	u	-8%	-10%	u
CCOc1ccc(N2C(=O)C3C(c4ccccc4F)NN(C(=O)c4ccc(C)cc4)C3C2=O)cc1 (centres undefined)	-4%	10	50µM*	-3%	13%	-9%
CCCNC(=O)c1cc(S(=O)(=O)N2CCc3ccccc32)cn1C	8.9µM*	u	0%	1%	9%	10%
Cn1c(=O)c2c(nc(NCc3ccc4c(c3)OCO4)n2Cc2ccccc2)n(C)c1=O	u	-19	3%	-1%	13µM*	-21%
Cn1cc(S(=O)(=O)N2CCOCC2)cc1C(=O)NCCc1ccccc1	2%	x	89µM*	-1%	-6%	66%
O=C(CSc1n[nH]c(-c2ccccn2)n1)Nc1ccc(Cl)cc1	5µM*	-96*	-20%	-3%	u	33%
COc1ccc(OC)c(NC(=O)Nc2nnc(N3CCCCC3C)s2)c1 (centres undefined)	u	-30	3%	1%	-9%	-30%
O=C(NCc1cccnc1)OC1CC2CC1[C@H]1CCCCN1C2=O (some centres undefined)	x	3	x	x	x	x
Nc1cc(=O)[nH]c(SCC(=O)Nc2cccc(Cl)c2Cl)n1	-11%	11	2%	1%	-3%	93%
CC(C)(CO)[C@@H](O)C(=O)NCCCO	x	x	x	x	8%	1%
COc1ccc(CCNC(=O)CS(=O)Cc2nc(-c3ccccc3Cl)oc2C)cc1OC (centres undefined)	9%	-16	56µM*	1%	-10%	128%
O=C(Nc1ccncc1)Nc1ccc(Cl)cc1Cl	u	-26	4%	6%	1.7µM*	-4%
O=C(/C=C/c1ccc2c(c1)OCO2)c1ccc[nH]1	-2%	-7	-12%	-22%	208%	276%
CC(=O)Nc1ccc(NC(=O)Nc2ccccc2)cc1	9%	2	-29%	2%	98%	103%
O=C(c1cc(-c2ccc(O)cc2)on1)N1CCN(c2ccccc2)CC1	-23%	-30	1%	-10%	12%	35%
Cc1ccc(S(=O)(=O)Nc2ccccc2C(=O)N2CCCCCC2)cc1	15%	8	-15%	0%	27%	u
C=CCNC1=C(Cl)C(=O)N(Cc2ccccc2)C1=O	0%	101	40µM*	-3%	1%	3%
CCn1nc(C)c(CNC(=O)c2cc(COc3cncc(Cl)c3)on2)c1C	u	-64*	-16%	2%	u	-25%
NC(=Nc1ccccc1)NN=Cc1c[nH]c2ccccc12	u	-85*	x	x	x	x
COCCCNC(=S)N/N=C/c1ccccc1O	-18%	-62*	-15%	1%	u	u
SMILES	HCV inhibitor	HCMV antiviral	Sm TGR inh	SARS PLP yeast	Pf growth 48h	Pf growth 96h
O=[N+]([O-])c1ccc(Sc2nnnn2-c2ccccc2)c(Cl)c1	-27%	-73*	u	-28%	x	u
CN(C)C1C(=O)c2ccccc2C1=O	15%	-26	-7%	9%	-7%	42%
Cc1ccc(-c2cc(C(=O)NCCCN3CCOCC3)no2)cc1	-19%	-67*	-8%	2%	u	x
C#C[C@]1(O)CC[C@H]2[C@@H]3CCC4=CCCC[C@@H]4[C@H]3C(=C)C[C@@]21CC	x	x	x	x	u	9.5µM*
CCCN1CCC(=O)N([C@H](CN=[N+]=[N-])CC(C)C)CC1	20%	44	-19%	-5%	u	4.7µM*
O=C(NCC(c1cccs1)S(=O)(=O)c1cccs1)c1ccc(F)c(F)c1 (centres undefined)	x	-15	u	x	x	x
O=C(c1cc(C(=O)NCc2ccc(Cl)cc2)c(=O)n(Cc2ccc(Cl)cc2)c1)c1cc(F)ccc1O	u	-17	8%	-21%	2.9µM*	1.5µM*
N=c1oc2ccc3ccccc3c2cc1-c1nnc2n1CCCCC2	4%	-19	0%	-2%	41%	9.3µM*
COc1ccc(OCC(=O)Nc2cccc3ncccc23)cc1	20%	-26	1%	-8%	-11%	180%
Cc1ccccc1NS(=O)(=O)c1ccc2c(c1)CCC(=O)N2	x	35	x	x	x	x
Cc1ccc(C)c(C(=O)Cn2ncc(Cl)c(Cl)c2=O)c1	10µM*	-97*	50µM*	-2%	u	x
Cc1cc(C)nc(NS(=O)(=O)c2ccc(NC(=O)c3nc(SC(C)C)ncc3Cl)cc2)n1	x	-1	-2%	x	x	x
Cc1cc([N+](=O)[O-])cnc1Sc1nccn1C	8%	-23	-20%	-14%	-1%	12%
Cc1cc(OCc2cc(C(=O)N3CCN(C)C(=O)[C@@H]3C)no2)cc(C)c1Cl	13µM*	u	-2%	-3%	u	u
